Several values for one entry are separate records, joined by “and”; a condition that tells them apart may be missing. Identical values can stand only once. About 83,000 compounds went through this panel and 20% of them were active in at least one assay; those are over-represented in the sample as a whole.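 Single-dose data. Exposure time 48 hours. Values below 10 considered active.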 Activity calls are given as the source filed them.
Experiments:
Experiment in all cases: NCI-60 one-dose screen, 48 h (100 = growth as untreated, 0 = no growth, -100 = all killed)
HCT-15 colon = conditions: 10 µM unless noted
HT29 colon = conditions: 10 µM unless noted
SNB-75 CNS = conditions: 10 µM unless noted
SNB-19 CNS = conditions: 10 µM unless noted
U251 CNS = conditions: 10 µM unless noted
PC-3 prostate = conditions: 10 µM unless noted
SK-MEL-5 melanoma = conditions: 10 µM unless noted
UACC-62 melanoma = system: UACC-62 melanoma
LOX IMVI melanoma = conditions: 10 µM unless noted
SK-MEL-28 melanoma = conditions: 10 µM unless noted
SK-MEL-2 melanoma = conditions: 10 µM unless noted
EKVX NSCLC = conditions: 10 µM unless noted
SN12C renal = conditions: 10 µM unless noted
UO-31 renal = conditions: 10 µM unless noted
TK-10 renal = system: TK-10 renal
ACHN renal = conditions: 10 µM unless noted
CAKI-1 renal = conditions: 10 µM unless noted
A498 renal = conditions: 10 µM unless noted
CCRF-CEM leukemia = conditions: 10 µM unless noted
MOLT-4 leukemia = conditions: 10 µM unless noted

Measured: growth

O=C1OCC2=C1C(c1cccc(C(F)(F)F)c1)c1cc3c(cc1N2CCO)CCC3 (configuration not stated)
inactive: SNB-75 CNS 46% | SNB-19 CNS 23% | U251 CNS 12.4% | PC-3 prostate 21.7% | UACC-62 melanoma; 10 µM unless noted 41.7% | LOX IMVI melanoma 16.5% | SK-MEL-28 melanoma 52.8% | EKVX NSCLC 40.7% | SN12C renal 24.9% | UO-31 renal 35.5% | TK-10 renal; 10 µM unless noted 53.9% | ACHN renal 23.4% | CAKI-1 renal 26.9%
active: HCT-15 colon 6.24% | HT29 colon 1.24% | SK-MEL-5 melanoma 0.201% | SK-MEL-2 melanoma 9.34% | A498 renal 1.23% | CCRF-CEM leukemia 6.63% | MOLT-4 leukemia 7.83%

OCc1cc(CN2CCCCC2)c(O)c2ncccc12
inactive: HCT-15 colon 20% | HT29 colon 41.6% | SNB-75 CNS 81.1% | SNB-19 CNS 57.3% | U251 CNS 40.5% | PC-3 prostate 46.9% | SK-MEL-5 melanoma 74.2% | UACC-62 melanoma; 10 µM unless noted 55.3% | LOX IMVI melanoma 37.3% | SK-MEL-28 melanoma 60.7% | SK-MEL-2 melanoma 81.3% | EKVX NSCLC 65.5% | SN12C renal 59.9% | UO-31 renal 17.7% | TK-10 renal; 10 µM unless noted 31% | ACHN renal 20.7% | CAKI-1 renal 13% | A498 renal 91.8% | CCRF-CEM leukemia 29.5% | MOLT-4 leukemia 36%

CN1CCCc2cc(/C=C3\SC(=S)N(C(Cc4ccc(O)cc4)C(=O)O)C3=O)ccc21 (configuration not stated)
inactive: HCT-15 colon 101% | HT29 colon 110% | SNB-75 CNS 89.9% | SNB-19 CNS 92.2% | U251 CNS 94.7% | PC-3 prostate 101% | SK-MEL-5 melanoma 100% | UACC-62 melanoma; 10 µM unless noted 93.6% | LOX IMVI melanoma 93.8% | SK-MEL-28 melanoma 113% | SK-MEL-2 melanoma 103% | EKVX NSCLC 91.6% | SN12C renal 93.3% | UO-31 renal 79.7% | TK-10 renal; 10 µM unless noted 102% | ACHN renal 103% | CAKI-1 renal 89% | A498 renal 87.8% | CCRF-CEM leukemia 106% | MOLT-4 leukemia 103%

O=C(Cn1cc(CN2CCN(c3ccnc4cc(Cl)ccc34)CC2)nn1)Nc1cccc([N+](=O)[O-])c1
inactive: HCT-15 colon 102% | HT29 colon 101% | SNB-75 CNS 83.4% | SNB-19 CNS 90.3% | U251 CNS 81.6% | PC-3 prostate 58.5% | SK-MEL-5 melanoma 70.1% | UACC-62 melanoma; 10 µM unless noted 70.8% | LOX IMVI melanoma 85.1% | SK-MEL-28 melanoma 104% | SK-MEL-2 melanoma 97.1% | EKVX NSCLC 94.4% | SN12C renal 92.9% | UO-31 renal 63.4% | TK-10 renal; 10 µM unless noted 105% | ACHN renal 87.7% | CAKI-1 renal 76.4% | A498 renal 90.7% | CCRF-CEM leukemia 33.8% | MOLT-4 leukemia 80%

Nc1nc(CSc2n[nH]c(N)n2)nc(Nc2ccccc2)n1
inactive: HCT-15 colon 94.2% | HT29 colon 106% | SNB-75 CNS 82.2% | SNB-19 CNS 101% | U251 CNS 99.9% | PC-3 prostate 101% | SK-MEL-5 melanoma 101% | UACC-62 melanoma; 10 µM unless noted 91.9% | LOX IMVI melanoma 98.3% | SK-MEL-28 melanoma 100% | SK-MEL-2 melanoma 106% | EKVX NSCLC 96.1% | SN12C renal 101% | UO-31 renal 87.2% | TK-10 renal; 10 µM unless noted 99.1% | ACHN renal 98.6% | CAKI-1 renal 87.6% | A498 renal 89.3% | CCRF-CEM leukemia 45.9% | MOLT-4 leukemia 107%

COc1cc(-c2nc(SCCC(C)C)nc(Nc3ccc(F)cc3)c2C#N)cc(OC)c1OC
inactive: HCT-15 colon 88.8% | HT29 colon 55% | SNB-75 CNS 30.8% | SNB-19 CNS 45.5% | U251 CNS 29.7% | PC-3 prostate 75.9% | SK-MEL-5 melanoma 97.6% | UACC-62 melanoma; 10 µM unless noted 80.5% | LOX IMVI melanoma 79.2% | SK-MEL-28 melanoma 104% | SK-MEL-2 melanoma 101% | EKVX NSCLC 85% | SN12C renal 64.6% | UO-31 renal 64.6% | TK-10 renal; 10 µM unless noted 41.4% | ACHN renal 34.1% | CAKI-1 renal 49.6% | A498 renal 62.5% | CCRF-CEM leukemia 91.4% | MOLT-4 leukemia 83.4%

CC[C@]12CN3CCc4c([nH]c5ccccc45)[C@@](C(=O)OC)(c4cc5c(cc4OC)N(C)[C@H]4[C@@](O)(C(=O)OC)[C@H](OC(C)=O)[C@]6(CC)C=CCN7CC[C@]54[C@@H]76)CC(C3)[C@H]1O2 (some centres not stated)
active: HT29 colon 2.74% | SNB-75 CNS -2.51% | SK-MEL-5 melanoma -26.4% | A498 renal -12.3% | CCRF-CEM leukemia 5.37%
94.4% (inactive) and -98.3% (active): UACC-62 melanoma; 100 µM
88% (inactive) and -96.5% (active): TK-10 renal; 100 µM
inactive: HCT-15 colon 29% | SNB-19 CNS 26.9% | U251 CNS 16% | PC-3 prostate 15.5% | UACC-62 melanoma; 10 µM 26.6% | LOX IMVI melanoma 19.5% | SK-MEL-28 melanoma 60.2% | SK-MEL-2 melanoma 31% | EKVX NSCLC 28.4% | SN12C renal 29.1% | UO-31 renal 32.8% | TK-10 renal; 10 µM 27.6% | ACHN renal 40.5% | CAKI-1 renal 38.9% | MOLT-4 leukemia 25.7%
